Test results as given in PubChem BioAssay (NCATS).
Records with an inconclusive call do not appear. The source made the active and inactive calls. Unless noted, calls come from the whole dose curve; as a rule, active = well fitted curve in the direction sought with a large enough effect; inconclusive = small, poorly fitted or top-dose-only effect, or another doubt; inactive = no such curve, though single readings can be large; an effect the other way counts as inactive or inconclusive.

Experiments:
[1] = Validation screen for small molecules that induce DNA re-replication in SW480 colon adenocarcinoma cells (AID 504364)
Procedure, shortened: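 Image-based DNA content read-out: Hoechst stain 40 min, total nuclear fluorescence intensity (ex 405 nm, em 500-530 nm) after 48 h compound exposure of 250 SW480 cells/well at 37 C, 5% CO2, versus DMSO vehicle.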

[2] = target: Peptidyl-prolyl cis-trans isomerase NIMA-interacting 1 (Homo sapiens) (UniProt Q13526); assay: qHTS Validation Assay to Find Inhibitors of Pin1 (AID 504536; active = well fitted inhibition curve with a large enough effect in the polarisation, with a control signal flat, not every such curve was filed as active; the % refers to the polarisation)
Procedure, shortened: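 Fluorescence polarization competition: compounds (titration) displace HiFluor-488-labeled Pin1-1b peptide from Pin1 (0.3 uM final) in pH 7.5 HEPES buffer with DTT, 10 min at room temperature; %Activity normalized to no-enzyme wells, curves fitted.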

[3] = target: Phosphoglycerate kinase, glycosomal (Trypanosoma brucei brucei) (UniProt P07378); assay: qHTS Validation Assay to Find Inhibitors of Phosphoglycerate Kinase (AID 504547)
Procedure, shortened: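 Luminescence end-point (Kinase-Glo Plus, 10 min) after a 60 min room-temperature coupled reaction. GAPDH at 100nM final supplies 1,3-BPG to PGK. Buffer: 100mM TEA pH 7.6, 5mM MgCl2, 0.01% Tween-20. Wells lacking PGK served as controls.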

[4] = target: phosphoglycerate mutase (Leishmania major) (UniProt Q4Q090); assay: qHTS Validation Assay to Find Inhibitors of Phosphoglycerate Mutase (AID 504548); note: series mostly up to about 58 µM
Procedure, shortened: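 Lm PGAM 1.25nM final; 100 mM TEA pH 7.6, 5 mM MgCl2, 0.01% Tween-20; 45 min RT; Kinase-GloPlus, 10 min; end-point luminescence. Enzyme-free wells as negative controls.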

[5] = Inducers of the Endoplasmic Reticulum Stress Response (ERSR) in human glioma: Validation (AID 504836)
Procedure, shortened: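 ERSR induction read as luciferase luminescence (Bright-Glo, 10 min at room temperature) in stably transfected human U87-MG glioma cells exposed to compounds for 16 h, using GRP78 as sensor.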

[6] = target: Ubiquitin carboxyl-terminal hydrolase 1 (Homo sapiens) (UniProt O94782); assay: Inhibitors of USP1/UAF1: Pilot qHTS (AID 504865);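 note: rhodamine fluorescence freed from ubiquitin-rhodamine substrate followed over time; top concentration of the series differs between compounds; nearly all actives have a fitted effect of over 35% in size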
Procedure, shortened: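 1nM USP1/UAF1 + cpd, 15 min RT; start w/ Ub-Rho 150nM final; kinetic FL 480/540 nm, 6 reads q60 s. Buffer 50mM HEPES pH 7.8, 0.5mM EDTA, 1mM TCEP, 0.01% Tween-20, 0.1 mg/ml BSA.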

[7] = qHTS for Inhibitors of ATXN expression: Validation of Cytotoxic Assay (AID 588349)
Procedure, shortened: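 Cytotoxicity counter-screen: ATP-based luminescent viability (CellTiter Glo) after 72 hr exposure of HEK293 cells to a compound titration at 37 degrees C.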

[8] = qHTS for Inhibitors of ATXN expression: Validation (AID 588378); note: series mostly up to about 57 µM; nearly all actives have a fitted effect of over 75% in size
Procedure, shortened: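 Cells: HEK293-ATXN2-FFLuc, phenol-red free DMEM, 2 h attachment. Compound pin-transfer, 24 h, 37 degrees C, 5% CO2. CellTiter-Fluor 30 min, Ex405/Em525; Bright-Glo 5 min, luminescence 2 s exposure.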

Measured: Potency

Phosphoglycerate kinase, glycosomal (Trypanosoma brucei brucei), sequence (P07378 whole entry, looked up): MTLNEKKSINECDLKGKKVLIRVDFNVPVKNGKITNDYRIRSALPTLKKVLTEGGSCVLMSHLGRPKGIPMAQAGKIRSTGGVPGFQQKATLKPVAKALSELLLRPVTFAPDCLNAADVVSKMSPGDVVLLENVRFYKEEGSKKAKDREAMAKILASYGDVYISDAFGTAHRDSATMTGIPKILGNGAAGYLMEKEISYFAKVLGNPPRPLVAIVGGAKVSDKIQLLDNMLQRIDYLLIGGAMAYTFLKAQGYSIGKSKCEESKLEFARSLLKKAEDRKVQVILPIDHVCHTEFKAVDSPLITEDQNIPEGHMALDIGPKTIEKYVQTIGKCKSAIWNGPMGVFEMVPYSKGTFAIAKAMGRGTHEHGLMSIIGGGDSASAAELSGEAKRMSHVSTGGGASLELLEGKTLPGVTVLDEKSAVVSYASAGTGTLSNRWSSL
Peptidyl-prolyl cis-trans isomerase NIMA-interacting 1 (Homo sapiens), sequence (Q13526 whole entry, looked up): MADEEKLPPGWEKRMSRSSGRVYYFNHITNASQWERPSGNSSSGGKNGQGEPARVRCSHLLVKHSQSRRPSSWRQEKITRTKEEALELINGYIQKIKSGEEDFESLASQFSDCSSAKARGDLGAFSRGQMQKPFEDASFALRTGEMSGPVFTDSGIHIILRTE
Ubiquitin carboxyl-terminal hydrolase 1 (Homo sapiens), sequence (O94782 whole entry, looked up): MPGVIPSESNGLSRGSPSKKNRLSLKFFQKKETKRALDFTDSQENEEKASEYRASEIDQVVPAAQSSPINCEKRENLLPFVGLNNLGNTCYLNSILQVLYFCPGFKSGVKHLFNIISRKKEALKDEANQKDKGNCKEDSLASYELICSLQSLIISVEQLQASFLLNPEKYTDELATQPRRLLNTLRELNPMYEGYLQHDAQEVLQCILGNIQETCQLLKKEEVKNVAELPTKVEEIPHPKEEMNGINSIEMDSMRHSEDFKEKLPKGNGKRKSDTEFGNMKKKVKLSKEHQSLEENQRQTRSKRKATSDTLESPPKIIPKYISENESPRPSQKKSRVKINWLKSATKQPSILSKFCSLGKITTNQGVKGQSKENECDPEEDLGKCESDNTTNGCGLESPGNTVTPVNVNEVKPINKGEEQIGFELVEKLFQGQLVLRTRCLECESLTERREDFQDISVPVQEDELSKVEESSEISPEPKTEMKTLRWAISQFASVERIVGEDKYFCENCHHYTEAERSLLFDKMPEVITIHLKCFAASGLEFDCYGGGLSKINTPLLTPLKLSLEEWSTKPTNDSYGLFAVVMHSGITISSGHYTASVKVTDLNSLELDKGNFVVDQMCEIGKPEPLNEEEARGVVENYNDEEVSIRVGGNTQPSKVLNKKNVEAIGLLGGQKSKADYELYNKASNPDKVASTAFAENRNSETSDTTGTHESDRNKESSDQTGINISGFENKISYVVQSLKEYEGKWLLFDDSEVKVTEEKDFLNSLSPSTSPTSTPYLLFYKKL
phosphoglycerate mutase (Leishmania major), sequence (Q4Q090 1-553): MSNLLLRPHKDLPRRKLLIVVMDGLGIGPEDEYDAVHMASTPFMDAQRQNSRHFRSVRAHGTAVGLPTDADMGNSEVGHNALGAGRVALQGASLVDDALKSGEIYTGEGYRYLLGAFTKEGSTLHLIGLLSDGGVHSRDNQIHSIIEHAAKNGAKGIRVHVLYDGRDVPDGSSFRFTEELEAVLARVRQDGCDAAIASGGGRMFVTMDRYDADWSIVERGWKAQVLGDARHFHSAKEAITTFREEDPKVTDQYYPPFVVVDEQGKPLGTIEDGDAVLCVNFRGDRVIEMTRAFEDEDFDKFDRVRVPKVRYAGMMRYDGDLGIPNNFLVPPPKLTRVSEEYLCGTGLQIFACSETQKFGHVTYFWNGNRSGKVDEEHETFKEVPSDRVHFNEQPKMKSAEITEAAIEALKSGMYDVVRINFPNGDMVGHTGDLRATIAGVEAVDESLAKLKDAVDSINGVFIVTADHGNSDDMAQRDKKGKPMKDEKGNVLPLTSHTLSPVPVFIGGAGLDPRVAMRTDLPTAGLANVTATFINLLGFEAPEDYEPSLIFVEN

NC1CC1c1ccccc1 (configuration not stated)
inactive: all assays above

Clc1cnc(Oc2ccc(Oc3ncc(Cl)cc3Cl)cc2)c(Cl)c1
inactive: all assays above

C[C@]12N[C@H](Cc3ccccc31)c1ccccc12
inactive: all assays above

NC(CP(=O)(O)O)C(=O)O (configuration not stated)
inactive: all assays above

COc1cc(C(O)CN)ccc1O (configuration not stated)
inactive: all assays above

NCCc1c[nH]c2ccccc12
inactive: all assays above

CC[C@@H]1C(=O)OC[C@@H]1Cc1cncn1C
inactive: [1]

CN1C2CCC1CC(OC(=O)c1cc(Cl)cc(Cl)c1)C2 (configuration not stated)
not listed: [8]
inactive: all other assays above

CCCN1CCO[C@@H]2c3cc(O)ccc3OC[C@H]21
inactive: all assays above

O=C(Cc1ccc(Cl)c(Cl)c1)N1CCCCC1CN1CCCC1 (configuration not stated)
not listed: [7] | [8]
inactive: all other assays above

CC(C)NC(C)Cc1ccc(I)cc1 (configuration not stated)
not listed: [8]
inactive: all other assays above
